Active and inactive are the calls of the source. Unless noted, how the calls were made is not given here.

The values below come from PubChem BioAssay.

Experiment [1] deals with Wnt5a (protein binding on small-molecule microarray). The experiment is described as follows: Wnt5a binders on small-molecule microarray, primary screen, biophysical, 635/667 nm fluorescence (AID 1142).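 Further: fluorescence read at 667 nm with signal to noise per printed feature.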 Conditions: 635 nm fluorescence, higher = more signal.
The nature of experiment [2]: cell viability in Huh7 cells, primary screen, cytotoxicity control for HCV replication inhibitor project, CellTiter-Glo luminescence, basal, 48 h (AID 1143).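 Further: Huh7 hepatoma cells carrying a hepatitis C replication reporter with no stimulus; test concentration not given here.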 Conditions: Huh7 HCV replicon, higher = more signal, called active from +8 up or from −8 down. Background: ATP-based viability assays read luminescence as a measure of living cells.
A short description of experiment [3]: P. aeruginosa biofilm formation inhibitors, primary screen, PAO1 strain, BacTiter-Glo luminescence, LB-PBS (AID 1144). Conditions: 12 h, higher = more signal.
Experiment [4] in a line: CREB reporter modulators without forskolin, primary screen, cell-based, PC12, CRE-LacZ reporter, unstimulated (AID 1145). Conditions: no forskolin, luminescence, 4.5 h, higher = more signal, called active from +8 up or from −8 down.
Experiment [5] in a line: CREB reporter modulators under forskolin, primary screen, cell-based, PC12, CRE-LacZ reporter, forskolin-stimulated (AID 1146).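 Further: PC12 cells with 6xCRE LacZ reporter stimulated by forskolin 10 µM; beta-galactosidase reporter signal reflecting CREB driven transcription.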 Conditions: luminescence, 4.5 h, higher = more signal, called active from +8 up or from −8 down.
For experiment [6], the target named is Streptavidin (Streptomyces avidinii) (UniProt P22629). The experiment is described as follows: streptavidin binders on small-molecule microarray, primary screen, artefact control for SMM compound annotation, biophysical, 635/667 nm fluorescence (AID 1147).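 Further: signal reflects streptavidin binding to arrayed compounds as a control protein.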 Conditions: streptavidin binding, higher = more signal.
Sequence of Streptavidin (Streptomyces avidinii) (P22629 whole entry, looked up): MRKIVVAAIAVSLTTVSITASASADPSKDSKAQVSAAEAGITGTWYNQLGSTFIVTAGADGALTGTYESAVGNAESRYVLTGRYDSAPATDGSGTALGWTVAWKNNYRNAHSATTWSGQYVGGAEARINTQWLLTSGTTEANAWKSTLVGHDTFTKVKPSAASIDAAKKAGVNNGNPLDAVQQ
Experiment [7] in a line: small-molecule binders of probe aInhba, primary screen, biochemical, small-molecule microarray, 635/667 nm fluorescence (AID 1148).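 Further: score merges 667nm spot fluorescence with signal-to-noise for antibody binding to printed compounds.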 Conditions: higher = more signal.
Experiment [8] concerns the target Torsin-1A (Homo sapiens) (UniProt O14656). As to the kind of experiment: torsin A binders from cell lysate, primary screen, small-molecule microarray, wild-type, 635/667 nm (AID 1149). Conditions: COS7 hTOR1A-WT lysate, 635 nm fluorescence, higher = more signal.
Experiment [9] shares this target. The experiment is described as follows: small-molecule binders of mutant TOR1A in lysate, primary screen, cell lysate, small-molecule microarray, COS7 lysate, 635/667 nm fluorescence (AID 1150).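 Further: score pools 667 nm emission and signal to noise measuring lysate protein binding.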 Conditions: COS7 hTOR1A mutant lysate, 635 nm fluorescence, higher = more signal.
In experiment [10] the test system is Sonic hedgehog protein (Shh). As to the kind of experiment: small-molecule binders of Shh protein, primary screen, biochemical, small-molecule microarray, 635/667 nm fluorescence (AID 1151).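 Further: Shh protein binding to compounds spotted on small-molecule microarray slides; score combines spot fluorescence intensity with signal-to-noise across triplicate slides.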 Conditions: small-molecule microarray binding, 635 nm fluorescence; higher = more signal.

Sequence of Torsin-1A (Homo sapiens) (O14656 whole entry, looked up): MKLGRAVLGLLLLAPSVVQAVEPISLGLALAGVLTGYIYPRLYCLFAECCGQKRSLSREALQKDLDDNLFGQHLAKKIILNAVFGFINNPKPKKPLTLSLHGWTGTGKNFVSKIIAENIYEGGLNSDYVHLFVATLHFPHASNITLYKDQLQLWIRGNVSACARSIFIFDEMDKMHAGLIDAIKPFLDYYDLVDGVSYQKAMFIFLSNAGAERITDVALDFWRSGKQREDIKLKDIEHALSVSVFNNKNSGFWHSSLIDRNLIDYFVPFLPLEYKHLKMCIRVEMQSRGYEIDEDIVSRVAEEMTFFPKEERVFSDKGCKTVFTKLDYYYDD

Turning to `COCCCNC(=O)[C@@H]1c2ccccc2C(=O)N(Cc2cc(F)cc(C(F)(F)F)c2)[C@H]1c1ccc(CO)cc1`, the composite z-score in experiment [1] is -0.575; in experiment [6], -0.716; in experiment [7], -0.264; in [8], -2.22; in experiment [9], -0.0932; in experiment [10] it was -0.508. The z-score in [2] is -0.016 (inactive); in experiment [3], -0.043 (inactive); in [4], 0.944 (inactive); in experiment [5], -0.224 (inactive).
For `CN1C(=O)C2C=CC(C(O)c3ccc(F)cc3)N(N3CCCCC3)C2C1=O` (stereo not given), the composite z-score was 0.442 in [1]; 0.428 in experiment [6]; 0.838 in [7]; 0.759 in [8]; 0.531 in experiment [9]; -0.846 in experiment [10]. In addition, the z-score in experiment [2] was 1 (inactive); in experiment [3], -0.273 (inactive); in [4], 1.01 (inactive); in experiment [5], -0.523 (inactive).
On to `CCN(CC)c1ccc(N2CC=CC34O[C@@H]5/C=C\CCCOC(=O)C5[C@H]3C(=O)N(CCCCCCO)[C@@H]4C2=O)cc1` (stereo not given in full), for which the composite z-score in experiment [1] was -0.517; in experiment [6], -0.41; in experiment [7] it was -0.0762; in experiment [8] it was -1.7; in experiment [9], -1.59; in [10], 0.216. The z-score in [2] is -0.0416 (inactive); in [3], 0.194 (inactive); in experiment [4], 0.475 (inactive); in [5] it was 0.458 (inactive).
With `CC(C)C(CO)N1C(=O)[C@@H]2[C@H]3C(=O)OCC=C[C@H]3OC23C=CCN(CCN2CCOCC2)C(=O)[C@@H]13` (stereo not given in full), the composite z-score is -0.406 in [1]; -0.38 in [6]; -0.128 in [7]; -0.412 in experiment [8]; 0.743 in experiment [9]; 1.73 in [10]. The z-score in [2] was 0.29 (inactive); in experiment [3], 2.66 (inactive); in experiment [4] it was 1.01 (inactive); in experiment [5], 1.25 (inactive).
Turning to `O=[N+]([O-])c1ccc(C[n+]2ccc(-c3ccc(CO)cc3)cc2)o1`, the composite z-score was -0.0922 in [1]; 0.85 in experiment [6]; 0.0816 in [7]; -0.078 in experiment [8]; 0.0063 in experiment [9]; 1.44 in experiment [10]. The z-score in experiment [2] is -1.13 (inactive); in experiment [3] it was -0.42 (inactive); in experiment [4], -0.464 (inactive); in [5] it was 0.239 (inactive).
Regarding `Cc1ccc(S[C@]2(C(=O)NCc3ccccc3)CC(=O)N(C3Cc4ccccc4C3)[C@@H]2c2ccc(CO)cc2I)cc1`, the composite z-score in [1] is -0.265; in [6] it was -0.299; in experiment [7], -0.157; in experiment [8], -0.265; in experiment [9], -1.03; in experiment [10] it was -0.0358. In addition, the z-score was -2.56 (inactive) in experiment [2], -0.394 (inactive) in [3], -0.179 (inactive) in [4] and -0.17 (inactive) in [5].
For `O=C1NC(=O)C2C1C=CC(C(O)c1ccc(-c3ccccc3)s1)N2Nc1ccccn1` (stereo not given), the composite z-score is 0.368 in [1]; 0.45 in experiment [6]; -0.0662 in experiment [7]; 0.351 in [8]; 0.898 in [9]; -0.0564 in [10]. Further, the z-score in [2] was 0.429 (inactive); in experiment [3] it was -0.505 (inactive); in experiment [4], -0.329 (inactive); in experiment [5], 0.0978 (inactive).
For `CCCC=C(CCC)[C@@H](NS(=O)(=O)c1cccc2cccnc12)c1ccc(C(=O)OC)cc1`, the composite z-score in experiment [1] is 3.01; in experiment [6] it was 0.358; in experiment [7], 2.04; in [8], 0.361; in [9], 0.0731; in [10], -0.187. Moreover, the z-score in experiment [2] was -0.0811 (inactive); in [3] it was -0.124 (inactive); in experiment [4] it was -1.13 (inactive); in experiment [5] it was 0.0608 (inactive).
In the case of `COc1ccc(C(=O)Nc2ccc(CN3C(=O)[C@]4(O[C@H](CCn5cc([C@H](O)c6ccccc6)nn5)[C@@H]([Si](C)(C)c5ccc(OC)cc5)[C@@H]4C)c4ccccc43)cc2)cc1`, the composite z-score in experiment [1] is -0.0249; in [6] it was -0.19; in [7], -0.0044; in [8], 0.33; in experiment [9], 0.223; in experiment [10], 0.666. The z-score is -6.51 (inactive) in experiment [2], -0.675 (inactive) in experiment [3], -0.375 (inactive) in experiment [4] and -1.22 (inactive) in [5].
As for `O=C1N(CCS(=O)(=O)c2ccccc2)c2ccccc2[C@H]2OC(c3ccc(OCCCO)cc3)=N[C@@]12CCS(=O)(=O)c1ccccc1`, the composite z-score turned out to be 1.52 in experiment [1]; 0.842 in [6]; 1.08 in [7]; 0.766 in experiment [8]; 1.03 in experiment [9]; 1.66 in [10]. In addition, the z-score in experiment [2] is -1.61 (inactive); in experiment [3] it was 1 (inactive); in [4], 3.35 (inactive); in experiment [5], -0.168 (inactive).
Consider `CCCc1cc2c(n1Cc1ccc(OC)cc1)C(C)C1CN(C(=O)c3ccccc3)C(C)(C(=O)OC)C21` (stereo not given), for which the composite z-score in experiment [1] amounted to 0.562; in experiment [6], 1.95; in [7], 0.297; in [8], 0.0326; in [9], 0.773; in experiment [10], 0.0704. In addition, the z-score in [2] is -3.08 (inactive); in experiment [3], 0.393 (inactive); in experiment [4], 0.207 (inactive); in [5] it was 1.52 (inactive).
With `O=C(NCc1ccccc1)[C@]1(Cc2ccccc2)N=C(c2ccc(OCCCO)cc2)O[C@@H]1c1ccccc1`, the composite z-score in experiment [1] is 0.53; in experiment [6] it was 0.621; in experiment [7] it was 0.0053; in experiment [8] it was -0.0377; in experiment [9], 0.621; in experiment [10], -0.468. Also, the z-score in [2] was -4.62 (inactive); in [3] it was -0.621 (inactive); in [4], -0.0576 (inactive); in experiment [5], -1.02 (inactive).
As for `CCCCC(CC)C(O)C1C=CC2C(=O)NC(=O)C2N1Nc1ccccn1` (stereo not given), the composite z-score in experiment [1] was -0.129; in experiment [6], 0.91; in experiment [7], -0.0405; in [8], 0.312; in [9] it was 0.624; in experiment [10] it was -0.0493. In addition, the z-score in experiment [2] is 0.683 (inactive); in experiment [3], -1.03 (inactive); in experiment [4], -0.322 (inactive); in experiment [5] it was -0.634 (inactive).
For the compound `CC(C)C[C@@H]1NC(=O)[C@@H]2C[C@H](C(=O)NCc3ccc(F)cc3)[C@H](c3ccc(O)cc3)N2C1=O`, the composite z-score in [1] was 0.187; in [6], -0.419; in experiment [7], -0.118; in experiment [8], 0.483; in experiment [9], 0.44; in [10], 1.46. For the same compound, the z-score in experiment [2] was -0.393 (inactive); in experiment [3], -0.0526 (inactive); in experiment [4], -0.26 (inactive); in experiment [5], -0.101 (inactive).
With `CCN(CC)c1ccc(N2CC=CC34O[C@@H]5/C=C\CCCOC(=O)C5[C@H]3C(=O)N(CCCCCO)[C@@H]4C2=O)cc1` (stereo not given in full), the composite z-score in experiment [1] was -0.704; in experiment [6], -1.45; in experiment [7], -0.211; in experiment [8], -2.51; in experiment [9], -1.91; in [10], -0.155. Also, the z-score is -0.119 (inactive) in experiment [2], 2.25 (inactive) in [3], 0.605 (inactive) in experiment [4] and 0.417 (inactive) in experiment [5].
